Assay [1] deals with Cytochrome P450 3A4 (Homo sapiens) (UniProt P08684). Description: qHTS Assay for Inhibitors and Substrates of Cytochrome P450 3A4 (AID 884). Also: nearly all actives have a fitted effect of over 50% in size. Also: potency is read from the fitted curve at half-maximal effect. As to activity change, negative = inhibition: % is scaled to controls: 0 for no effect and ±100 for the full control effect. Conditions: recombinant CYP3A4, Luciferin-PPXE luminescence; series mostly up to 57.1 µM. The gist of the method: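 20 nM human CYP3A4 with 25 uM Luciferin-PPXE (at KM) in 200 mM KPO4, preincubated 10 min with compound; NADPH regeneration started a 60 min RT reaction. Luciferin detected by luminescence, normalized to 57 uM ketoconazole as full inhibition.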
(In general: Quantitative high-throughput screening tests each substance at several concentrations.)

Assay [2] can be described thus: Confirmation and Secondary Assay for Modulators of Hemoglobin Beta Chain Splicing at IVS2 705 locus (AID 930).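 Also: HeLa cells stably expressing the EGFP-705 splicing reporter; GFP fluorescence per well restored by corrected splicing of the IVS2-705 intron in EGFP; % of control where 0% means no effect.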 Conditions: HeLa EGFP-705 splicing reporter, GFP fluorescence, 48 h; series mostly up to 38.3 µM. The gist of the method: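 Per-well GFP, captured at 1 x 8 µm resolution with 488 nm excitation, served as the read-out for HeLa EGFP-705 cells incubated 2 days with test compound versus DMSO.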

Assay [3] in a line: qHTS Assay for Lipid Storage Modulators (AID 1519; calls by dose curve). Particulars: Drosophila S3 cells, BODIPY lipid droplet/cell ratio, laser cytometry, cells loaded with oleic acid. The gist of the method:
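Cells seeded at 5,000 per well were treated with compounds over a concentration series and loaded with oleic acid (400 uM, as added). Lipid droplet fluorescence (488 nm excitation, 500-530 nm channel) was read by laser-scanning cytometry and normalized to 20 uM Triacsin C.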

Assay [4] can be described thus: AP1 Signaling Pathway (AID 357; active = well fitted curve in either direction with a large enough effect, not every such curve was filed as active; also: % is scaled to controls: 0 for no effect and ±100 for the full control effect). Particulars: ME-180 AP-1-bla reporter, EGF-induced, beta-lactamase ratio, 5 h; at 7.69 µM (top of the series) unless noted. The gist of the method: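 Read-out was the 460nm/530nm emission ratio (excitation 405nm) after CCF4 loading for 2.5 hours at room temperature. Cells carried an AP-1-driven beta-lactamase reporter, were stimulated with EC50 EGF plus compound for 5 hours, and AC50 values came from titrations.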

For assay [5], the target named is Cytochrome P450 1A2 (Homo sapiens) (UniProt P05177). Nature of the assay: p450-cyp1a2 (AID 410; calls by dose curve). Conditions: recombinant CYP1A2, luciferin-ME demethylation, luminescence; series mostly up to 57 µM. The gist of the method:
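Inhibition was calculated relative to 57 uM furafylline (full inhibition). The reaction used human CYP1A2 at 20nM with Luciferin-ME at its Km, 100uM, driven by an NADPH-regenerating system for 60 min at room temperature.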

Assay [6] can be described thus: Stat Signaling Pathway (AID 446; active = well fitted curve in either direction with a large enough effect, not every such curve was filed as active;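 also: ME-180 cervical cancer cells given 40 pM IL-6 alongside compound; SIE-controlled beta-lactamase reporter measured as 460/530 nm FRET emission ratio; % is scaled to controls: 0 for no effect and ±100 for the full control effect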). Particulars: ME-180 SIE beta-lactamase reporter, IL-6 stimulated, 5 h; at 7.69 µM (top of the series) unless noted. The gist of the method: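 Reporter line: ME-180 cervical carcinoma, SIE-beta-lactamase. Treatment: compound with 40 pM IL-6, 5 hrs, 37 C, in low-serum OPTI-MEM with 10 mM HEPES pH 7.3. Detection: 460/530 nm fluorescence.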

Assay [7] concerns the target Mitogen-activated protein kinase 10 (Mus musculus) (UniProt Q61831). Nature of the assay: JNK3 AlphaScreen Assay (AID 530; active = well fitted curve in either direction with a large enough effect, not every such curve was filed as active;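 also: kinase came from lysate of stimulated human HepG2 cells; signal reports phosphorylation of biotinylated GST-cJun 1-79 at Ser73 with 10 µM ATP; % is scaled to controls: 0 for no effect and ±100 for the full control effect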). Conditions: JNK3 lysate, c-Jun phosphorylation; series mostly up to 57.1 µM. The gist of the method: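 qHTS format: compounds tested as titrations against IL-1beta/TNF-alpha-activated HepG2 lysate JNK3 with biotin-GST-cJun substrate and 10 uM ATP at room temperature. Loss of anti-phospho-cJun AlphaScreen signal indicates inhibition.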
In general terms: In Alpha technology, singlet oxygen from a donor bead excites a nearby acceptor bead.

In assay [8] the target is 3',5'-cyclic-AMP phosphodiesterase 4B (Homo sapiens) (UniProt Q07343). Nature of the assay: qHTS Assay for Inhibitors of PDE-IV (AID 607; active = well fitted activation curve with a large enough effect in the main read-out, with a control signal flat, not every such curve was filed as active; also: % of control where 0% means no effect). Particulars: HEK293 ACTOne CNG channel cells, membrane potential fluorescence; series mostly up to 22.9 µM. The gist of the method: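 Cell-based read-out of cAMP via a modified cyclic nucleotide-gated channel and membrane potential dye (535/590 nm) in HEK293 cells expressing PDE4 endogenously. Compounds tested up to 22.9 uM final; 100 uM RO 20-1724 reference.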

Assay [9] addresses Cytochrome P450 3A4 (Homo sapiens) (UniProt P08684). Nature of the assay: qHTS Assay for Activators of Cytochrome P450 3A4 (AID 885). Also: nearly all actives have a fitted effect of over 65% in size. Particulars: recombinant CYP3A4, Luciferin-PPXE luminescence, 60 min; series mostly up to 57.1 µM. The gist of the method:
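Signal was normalized against complete inhibition by 57 uM ketoconazole. The reaction used 20nM CYP3A4 with 25uM Luciferin-PPXE, 10-min compound preincubation and a 60-min NADPH-supported step at RT.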

Assay [10] addresses Ubiquitin carboxyl-terminal hydrolase 1 (Homo sapiens) (UniProt O94782). Nature of the assay: Inhibitors of USP1/UAF1: Pilot qHTS (AID 504865).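 Also: rhodamine fluorescence freed from ubiquitin-rhodamine substrate followed over time; top concentration of the series differs between compounds; % is scaled to controls: 0 for no effect and ±100 for the full control effect; nearly all actives have a fitted effect of over 35% in size.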 Conditions: purified USP1/UAF1, Ub-rhodamine cleavage fluorescence; series mostly up to 54.9 µM. The gist of the method:
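Enzyme-free wells gave the negative control, while test wells held 1nM USP1/UAF1 preincubated with compound for 15 min at room temperature. Ub-Rho at 150nM final started the reaction, and fluorescence at 480/540 nm was recorded kinetically.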

A short description of assay [11]: Confirmation and Secondary Assay for Modulators of Hemoglobin Beta Chain Splicing at IVS2 654 locus (AID 910).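 Also: HeLa cells stably carrying EGFP split by mutant beta-globin IVS2-654 intron; % of control where 0% means no effect.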 Particulars: HeLa EGFP-654 splicing reporter, GFP fluorescence, 48 h; series mostly up to 38.3 µM. The gist of the method:
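HeLa cells stably expressing EGFP interrupted by β-globin IVS2-654 intron, seeded overnight in Opti-MEM/2% FCS, then treated 2 days at 37 °C. Restored splicing read as total peak GFP intensity per well by laser scanning cytometry (488 nm excitation, 500–520 nm emission); 500 nM antisense PNA as control.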

The target in assay [12] is Glucocorticoid receptor (Homo sapiens) (UniProt P04150). Description: GR-GFP Redistribution (AID 450;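 active = compounds whose dose series gives a full or clear partial fitted curve of increased nuclear translocation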; also: potency is read from the fitted curve at half-maximal effect). Particulars: U2OS GR-GFP nuclear translocation, laser cytometry, 2 h.
Assay [13] shares this target. Description: GR-EFC Redistribution (AID 451; calls by dose curve; also: potency is read from the fitted curve at half-maximal effect). Conditions: CHO-K1 GR-EFC translocation, beta-gal luminescence, 2 h. The gist of the method:
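CHO-K1 cells expressing nuclear EA and GR-ED fragments of b-gal; compounds titrated up to 46 uM final, 2 h at 37 C. GR nuclear translocation read as complemented b-gal luminescence after 1 h RT detection.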

The mark [14] stands for this setting: measured here: cell count channel max response.
Where [15] appears, read: measured here: lipid channel max response.

Records with an inconclusive call do not appear. Calls of active or inactive are those of the source. Unless noted, calls follow the shape of the dose curve; as a rule, active = well fitted curve in the direction sought with a large enough effect; inconclusive = small, poorly fitted or top-dose-only effect, or another doubt; inactive = no such curve, though single readings can be large; an effect the other way counts as inactive or inconclusive.

Chain of Ubiquitin carboxyl-terminal hydrolase 1 (Homo sapiens) (O94782 whole entry, looked up): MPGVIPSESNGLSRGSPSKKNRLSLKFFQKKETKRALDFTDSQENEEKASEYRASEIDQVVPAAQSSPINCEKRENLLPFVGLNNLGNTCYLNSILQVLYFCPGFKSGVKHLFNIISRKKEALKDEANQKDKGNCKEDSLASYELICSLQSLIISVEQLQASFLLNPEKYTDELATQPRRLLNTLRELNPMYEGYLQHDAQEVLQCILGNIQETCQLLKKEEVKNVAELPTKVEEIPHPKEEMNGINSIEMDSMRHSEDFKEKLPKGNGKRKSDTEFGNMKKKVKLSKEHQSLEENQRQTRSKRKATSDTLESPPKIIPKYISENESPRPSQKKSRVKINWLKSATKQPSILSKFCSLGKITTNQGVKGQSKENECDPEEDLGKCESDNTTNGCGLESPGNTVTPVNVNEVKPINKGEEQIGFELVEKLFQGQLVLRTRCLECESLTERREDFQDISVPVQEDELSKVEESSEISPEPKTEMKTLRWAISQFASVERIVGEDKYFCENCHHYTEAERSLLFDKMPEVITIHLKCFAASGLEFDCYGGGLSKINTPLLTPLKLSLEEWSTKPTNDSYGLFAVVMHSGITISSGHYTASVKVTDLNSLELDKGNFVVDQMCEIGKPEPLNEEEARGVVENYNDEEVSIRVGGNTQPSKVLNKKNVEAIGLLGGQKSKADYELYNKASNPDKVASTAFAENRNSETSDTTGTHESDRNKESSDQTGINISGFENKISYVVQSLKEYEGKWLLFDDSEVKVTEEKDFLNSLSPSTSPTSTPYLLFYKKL
Chain of Cytochrome P450 3A4 (Homo sapiens) (P08684 whole entry, looked up): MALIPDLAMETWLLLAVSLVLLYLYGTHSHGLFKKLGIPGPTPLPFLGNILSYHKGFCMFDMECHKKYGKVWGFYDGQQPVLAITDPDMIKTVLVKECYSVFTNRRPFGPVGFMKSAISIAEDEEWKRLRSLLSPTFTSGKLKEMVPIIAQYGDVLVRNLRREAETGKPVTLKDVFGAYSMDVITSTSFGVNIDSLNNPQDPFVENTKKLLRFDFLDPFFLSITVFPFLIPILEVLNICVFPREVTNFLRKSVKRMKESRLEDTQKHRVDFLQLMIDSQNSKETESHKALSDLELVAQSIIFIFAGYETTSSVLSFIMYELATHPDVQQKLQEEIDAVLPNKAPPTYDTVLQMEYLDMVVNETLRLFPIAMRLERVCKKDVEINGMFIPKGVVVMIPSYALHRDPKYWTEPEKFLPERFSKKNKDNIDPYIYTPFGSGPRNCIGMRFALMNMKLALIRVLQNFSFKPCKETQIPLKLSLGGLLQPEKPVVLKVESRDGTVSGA
Chain of Cytochrome P450 1A2 (Homo sapiens) (P05177 whole entry, looked up): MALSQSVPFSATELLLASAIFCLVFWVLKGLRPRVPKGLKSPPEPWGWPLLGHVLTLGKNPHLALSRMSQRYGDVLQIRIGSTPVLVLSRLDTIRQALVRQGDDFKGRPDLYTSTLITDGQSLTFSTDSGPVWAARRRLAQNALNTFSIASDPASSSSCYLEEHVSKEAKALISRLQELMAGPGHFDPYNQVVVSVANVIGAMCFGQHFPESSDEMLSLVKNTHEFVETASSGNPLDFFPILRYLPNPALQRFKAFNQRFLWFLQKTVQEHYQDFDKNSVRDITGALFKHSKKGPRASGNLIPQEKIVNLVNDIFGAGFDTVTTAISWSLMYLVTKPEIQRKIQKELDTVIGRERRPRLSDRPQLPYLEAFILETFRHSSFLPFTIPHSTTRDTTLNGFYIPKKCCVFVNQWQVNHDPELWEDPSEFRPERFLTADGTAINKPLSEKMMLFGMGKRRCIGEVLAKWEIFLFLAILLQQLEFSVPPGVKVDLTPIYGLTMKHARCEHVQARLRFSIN
Chain of 3',5'-cyclic-AMP phosphodiesterase 4B (Homo sapiens) (Q07343 whole entry, looked up): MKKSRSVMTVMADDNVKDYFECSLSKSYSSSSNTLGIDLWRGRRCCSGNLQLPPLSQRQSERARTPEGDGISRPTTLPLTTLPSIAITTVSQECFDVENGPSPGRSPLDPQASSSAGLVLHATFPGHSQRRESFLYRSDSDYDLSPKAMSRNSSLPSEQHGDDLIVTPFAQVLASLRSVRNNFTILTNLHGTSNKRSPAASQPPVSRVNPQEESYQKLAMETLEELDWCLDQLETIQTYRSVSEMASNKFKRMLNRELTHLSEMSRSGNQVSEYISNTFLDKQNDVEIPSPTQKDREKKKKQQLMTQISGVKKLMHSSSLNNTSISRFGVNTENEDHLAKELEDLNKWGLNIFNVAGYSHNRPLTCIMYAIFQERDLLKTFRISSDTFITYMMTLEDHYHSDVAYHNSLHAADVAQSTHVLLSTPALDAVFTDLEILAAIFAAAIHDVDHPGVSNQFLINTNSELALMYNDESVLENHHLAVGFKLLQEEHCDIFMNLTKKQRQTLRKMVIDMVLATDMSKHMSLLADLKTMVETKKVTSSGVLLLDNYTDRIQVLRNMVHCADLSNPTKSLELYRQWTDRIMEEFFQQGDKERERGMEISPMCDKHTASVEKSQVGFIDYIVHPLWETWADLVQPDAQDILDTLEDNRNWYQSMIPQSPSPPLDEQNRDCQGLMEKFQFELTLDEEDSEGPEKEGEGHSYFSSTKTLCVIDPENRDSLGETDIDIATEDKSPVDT
Chain of Glucocorticoid receptor (Homo sapiens) (P04150 whole entry, looked up): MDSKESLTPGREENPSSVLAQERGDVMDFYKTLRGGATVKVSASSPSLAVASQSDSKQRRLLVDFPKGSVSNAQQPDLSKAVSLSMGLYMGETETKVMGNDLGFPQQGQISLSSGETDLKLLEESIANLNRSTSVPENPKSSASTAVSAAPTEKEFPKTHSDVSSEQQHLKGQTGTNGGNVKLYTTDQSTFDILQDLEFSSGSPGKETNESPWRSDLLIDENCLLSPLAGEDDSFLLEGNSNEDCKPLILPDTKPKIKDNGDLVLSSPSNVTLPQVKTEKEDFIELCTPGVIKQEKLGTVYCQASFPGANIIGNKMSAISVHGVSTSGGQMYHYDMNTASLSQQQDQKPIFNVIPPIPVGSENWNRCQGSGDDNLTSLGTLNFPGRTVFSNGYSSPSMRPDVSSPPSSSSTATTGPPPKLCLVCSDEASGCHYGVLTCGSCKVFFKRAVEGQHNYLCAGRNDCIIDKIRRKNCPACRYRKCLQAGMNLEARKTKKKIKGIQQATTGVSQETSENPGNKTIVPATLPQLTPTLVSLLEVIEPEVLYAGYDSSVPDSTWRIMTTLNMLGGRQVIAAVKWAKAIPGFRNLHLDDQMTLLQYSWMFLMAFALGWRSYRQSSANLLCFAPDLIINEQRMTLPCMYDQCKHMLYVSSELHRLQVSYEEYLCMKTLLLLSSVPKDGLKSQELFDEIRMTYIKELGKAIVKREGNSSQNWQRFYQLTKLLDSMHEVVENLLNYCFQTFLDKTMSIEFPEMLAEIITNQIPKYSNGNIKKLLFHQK

Regarding `O=c1cc(-c2ccc(O)cc2)oc2cc(O[C@H]3OC(CO)C(O)C(O)C3O)cc(O)c12` (stereo partly specified), the Potency entry in assay [1] was “inactive”. Besides, the outcome in [2] was inactive. For the same molecule, the activity change, negative = inhibition in [3] (at 57.5 µM (top of the series)) is 6.29% (inactive). Besides, the figures for the max response in assay [3] (setting [14]) and in assay [3] (setting [15]) were -4.63% and 3.59%, respectively.

`CC(C)N1CCN(c2ccc(OC[C@@H]3CO[C@@](Cn4cncn4)(c4ccc(Cl)cc4Cl)O3)cc2)CC1`: the activity change, negative = inhibition in assay [4] was 0.955% [at 17.2 µM] (inactive); in [3] (at 25.7 µM (top of the series)) it was -0.441% (inactive). The Potency result in assay [5], in [7], in [8], in assay [9] and in [10] was “inactive” each time. The activity, negative = inhibition in assay [6] is 1.27% [at 17.2 µM] (inactive). For the same molecule, in assay [1], the Potency is 1.58 µM (active). Further, the max response was -0.321% in [3] (setting [14]) and -3.7% in [3] (setting [15]).

Regarding `C=C(NC(=O)C(=C)NC(=O)c1csc(C2=NC3c4csc(n4)C4NC(=O)c5csc(n5)C(C(C)(O)C(C)O)NC(=O)C5CSC(=N5)C(=CC)NC(=O)C(C(C)O)NC(=O)c5csc(n5)C3(CC2)NC(=O)C(C)NC(=O)C(=C)NC(=O)C(C)NC(=O)C(C(C)CC)NC2C=Cc3c(C(C)O)cc(nc3C2O)C(=O)OC4C)n1)C(N)=O` (stereo unspecified), the Potency result in [1] and in assay [11] was “inactive” in each case. Besides, in assay [2], the molecule was classed as inactive. Further, in assay [3] (at 57.5 µM (top of the series)), the activity change, negative = inhibition is -19.2% (inactive). Also, the max response in assay [3] (setting [14]) was found to be 27.8%; in assay [3] (setting [15]), 5.44%.

As for `O=c1ccc2ccc(O)cc2o1`, the Potency entry in assay [1], in [11] and in [10] was “inactive” each time. Moreover, the result in [2] was inactive. In addition, the activity change, negative = inhibition in assay [3] (at 57.5 µM (top of the series)) was 5.83% (inactive). Also, the max response in [3] (setting [14]) came to 11.1%; in [3] (setting [15]), 19.2%.

Take `CN(C)CC/C=C1\c2ccccc2CSc2ccccc21`: the activity change, negative = inhibition is 28.4% [at 17.2 µM] (inactive) in assay [4] and -6.7% (inactive) in assay [3] (at 25.7 µM (top of the series)). Moreover, the Potency entry in assay [5], in [7], in [8] and in assay [10] was “inactive” throughout. In addition, in assay [6], the activity, negative = inhibition is -0.2% [at 17.2 µM] (inactive). For the same molecule, the Potency in assay [12] and in assay [13] was > 20.6 µM (inactive) in each case. Moreover, the results for the max response in [3] (setting [14]) and in [3] (setting [15]) were -12.7% and -19.8%, respectively.

On to `C=C(C)[C@H]1CC=C(C)C(=O)C1`, for which the Potency entry in assay [7], in assay [1] and in assay [10] was “inactive” throughout. Besides, the activity change, negative = inhibition in assay [3] (at 57.5 µM (top of the series)) was -4.73% (inactive). The max response was -28% in assay [3] (setting [14]) and -15.9% in [3] (setting [15]).

(Values after PubChem BioAssay (NCATS).)
